The source made the active and inactive calls. Rule for the calls: active = hit-call score of the fitted dose curve at least 0.9, where 1 is the maximum; inactive = score below 0.9.

Read-out in the first experiment: Matrix Metallopeptidase 1 (MMP1), MMP1 (gene 4312)
Put plainly: BSK_MyoF_MMP1: BioMAP Diversity Plus: MyoF Assay for Matrix Metallopeptidase 1 (MMP1) Biomarker Activity (AID 2284268). As to conditions: primary human lung fibroblasts. A digest of the protocol: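 MMP1 measured by ELISA 24 h after dosing primary human lung fibroblasts; cytotoxicity checked in parallel cultures by sulforhodamine B total-protein staining read at 560 nm.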
Consider `Cc1ccc2nc3sc(=O)sc3nc2c1`, for which the AC50 was 5 µM (active).

As for `c1ccc(-c2cccc(-c3ccccc3)c2)cc1`, the AC50 is 8.44 µM (active).

As for `O=C1C=CC(=O)c2ccccc21`, the AC50 is 10.1 µM (active).

Consider `Oc1ccc(Cc2ccc(O)cc2)cc1`, for which the outcome was inactive.

Take `Oc1c(Br)cc(Br)cc1Br`: the AC50 was 12.4 µM (active).

Regarding `Cc1ccccc1OP(=O)(Oc1ccccc1)Oc1ccccc1`, the AC50 was 29.6 µM (active).

As to `Cc1cccc(OP(=O)(Oc2cccc(C)c2)Oc2cccc(C)c2)c1`, the result was inactive.

For the molecule `Nc1c(Oc2ccccc2)cc(O)c2c1C(=O)c1ccccc1C2=O`, the outcome was inactive.

Consider `CCOP(=O)(OCC)SCCSCC`, for which the result was inactive.

For `Cc1ccc(OP(=O)(Oc2ccc(C)cc2C)Oc2ccc(C)cc2C)c(C)c1`, the AC50 is 5.97 µM (active).

As for `Oc1cccc(-c2ccccc2)c1`, the AC50 was 31.2 µM (active).

As for `CC(C)N(C(=O)CCl)c1ccccc1`, the outcome was inactive.

In the case of `Cc1cc(Cl)ccc1N`, the result was inactive.

As for `CC(C)(C)c1cc([N+](=O)[O-])cc(C(C)(C)C)c1O`, the outcome was inactive.

Regarding `OC(Cc1ccccc1Cl)(Cn1[nH]cnc1=S)C1(Cl)CC1` (stereo unspecified), the outcome was inactive.

Regarding `O=S(=O)(C(Cl)(Cl)Cl)C(Cl)(Cl)Cl`, the AC50 was 7.05 µM (active).

`CC(C)=CC1C(C(=O)OCc2cccc(Oc3ccccc3)c2)C1(C)C` (stereo unspecified): the result was inactive.

Regarding `O=[N+]([O-])c1cccc2ccccc12`, the outcome was inactive.

Take `C[C@]12CC[C@@H](O)C[C@@H]1CC[C@@H]1[C@@H]2CC[C@]2(C)C(=O)CC[C@@H]12`: the result was inactive.

Regarding `Cc1ccccc1OP(=O)(Oc1ccccc1C)Oc1ccccc1C`, the outcome was inactive.

In the case of `COCC(=O)N(c1c(C)cccc1C)[C@H](C)C(=O)OC`, the outcome was inactive.

Turning to `Cc1c([N+](=O)[O-])c(C)c([N+](=O)[O-])c(C(C)(C)C)c1[N+](=O)[O-]`, the AC50 was 20 µM (active).

As to `CCOP(=S)(OCC)SCS(=O)(=O)C(C)(C)C`, the result was inactive.

On to `CCC(C)(C#N)N=NC(C)(C#N)CC` (stereo unspecified), for which the result was inactive.

Read-out in the next experiment: TIMP metallopeptidase inhibitor 1 (TIMP1), TIMP1 (gene 7076)
Briefly: BSK_MyoF_TIMP1: BioMAP Diversity Plus: MyoF Assay for TIMP metallopeptidase inhibitor 1 (TIMP1) Biomarker Activity (AID 2284269). As to conditions: primary human lung fibroblasts. A digest of the protocol: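 TIMP-1 levels were determined by ELISA in human lung fibroblasts treated for 24 h. DMSO served as negative control and baseline for upward curve fitting.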
In the case of `Cc1ccc2nc3sc(=O)sc3nc2c1`, the result was inactive.

As to `c1ccc(-c2cccc(-c3ccccc3)c2)cc1`, the outcome was inactive.

With `O=C1C=CC(=O)c2ccccc21`, the AC50 was 4.43 µM (active).

In the case of `Oc1ccc(Cc2ccc(O)cc2)cc1`, the result was inactive.

As to `Oc1c(Br)cc(Br)cc1Br`, the result was inactive.

Turning to `Cc1ccccc1OP(=O)(Oc1ccccc1)Oc1ccccc1`, the AC50 was 0.0187 µM (active).

Take `Cc1cccc(OP(=O)(Oc2cccc(C)c2)Oc2cccc(C)c2)c1`: the result was inactive.

As for `Nc1c(Oc2ccccc2)cc(O)c2c1C(=O)c1ccccc1C2=O`, the outcome was inactive.

As for `CCOP(=O)(OCC)SCCSCC`, the result was inactive.

For `Cc1ccc(OP(=O)(Oc2ccc(C)cc2C)Oc2ccc(C)cc2C)c(C)c1`, the result was inactive.

Consider `Oc1cccc(-c2ccccc2)c1`, for which the outcome was inactive.

As to `CC(C)N(C(=O)CCl)c1ccccc1`, the AC50 is 3.53 µM (active).

In the case of `Cc1cc(Cl)ccc1N`, the outcome was inactive.

Take `CC(C)(C)c1cc([N+](=O)[O-])cc(C(C)(C)C)c1O`: the result was inactive.

In the case of `OC(Cc1ccccc1Cl)(Cn1[nH]cnc1=S)C1(Cl)CC1` (stereo unspecified), the outcome was inactive.

In the case of `O=S(=O)(C(Cl)(Cl)Cl)C(Cl)(Cl)Cl`, the concentration at half-maximal activity (AC50) is 2.93 µM (active).

On to `CC(C)=CC1C(C(=O)OCc2cccc(Oc3ccccc3)c2)C1(C)C` (stereo unspecified), for which the outcome was inactive.

Consider `O=[N+]([O-])c1cccc2ccccc12`, for which the outcome was inactive.

As for `C[C@]12CC[C@@H](O)C[C@@H]1CC[C@@H]1[C@@H]2CC[C@]2(C)C(=O)CC[C@@H]12`, the outcome was inactive.

`Cc1ccccc1OP(=O)(Oc1ccccc1C)Oc1ccccc1C`: the AC50 was 20 µM (active).

Take `COCC(=O)N(c1c(C)cccc1C)[C@H](C)C(=O)OC`: the result was inactive.

Regarding `Cc1c([N+](=O)[O-])c(C)c([N+](=O)[O-])c(C(C)(C)C)c1[N+](=O)[O-]`, the result was inactive.

Regarding `CCOP(=S)(OCC)SCS(=O)(=O)C(C)(C)C`, the result was inactive.

For `CCC(C)(C#N)N=NC(C)(C#N)CC` (stereo unspecified), the outcome was inactive.

Test system in the next experiment: not listed separately
Put plainly: IUF_NPC2c_oligodendrocyte_migration_120hr: Leibniz Research Institute for Environmental Medicine (IUF) 120-hour Neural Progenitor Cell Migration Assay for Oligodendrocyte Migration (NPC2c) (AID 2284297).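 Note: O4-positive oligodendrocyte migration distance divided by radial glia migration distance.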
Conditions: not given
A digest of the protocol:
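Primary hNPC spheres migrating on extracellular matrix, exposed five days to a 7-point dilution series with solvent control. Oligodendrocyte migration was scored by high-content imaging of O4 immunostaining and expressed relative to radial glia distance.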
In the case of `CNC(=O)CSP(=O)(OC)OC`, the result was inactive.

`CS(=O)(=O)c1ccc(C(=O)C2C(=O)CCCC2=O)c(Cl)c1COCC(F)(F)F`: the outcome was inactive.

Turning to `OC(Cc1ccccc1Cl)(Cn1[nH]cnc1=S)C1(Cl)CC1` (stereo unspecified), the result was inactive.

Turning to `O=S1OC[C@@H]2[C@H](CO1)[C@]1(Cl)C(Cl)=C(Cl)[C@@]2(Cl)C1(Cl)Cl` (stereo partly specified), the call was inactive.

In the case of `CC(C)[C@@H](Nc1ccc(C(F)(F)F)cc1Cl)C(=O)OC(C#N)c1cccc(Oc2ccccc2)c1` (stereo partly specified), the outcome was inactive.

`Cc1ccccc1OP(=O)(Oc1ccccc1C)Oc1ccccc1C`: the call was inactive.

With `CCOCn1c(-c2ccc(Cl)cc2)c(C#N)c(Br)c1C(F)(F)F`, the molecule was classed as inactive.

Consider `Cc1cc(C(F)(C(F)(F)F)C(F)(F)F)ccc1NC(=O)c1cccc(I)c1C(=O)NC(C)(C)CS(C)(=O)=O`, for which the call was inactive.

What is called AC50 is the concentration at which the activity in the assay is half-maximal.

(Values after PubChem BioAssay (EPA / NIEHS).)
